The panel holds about 79,000 compounds, 15% with a hit somewhere; the sample as a whole holds those more often. Activity calls are given as the source filed them. Rule as the data show it: active = growth inhibition above about 70%; inactive = the rest.
Assays:
[1] = NCI Yeast Anticancer Drug Screen. Data for the rad52 strain (AID 147);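 also: 0% = growth of vehicle-treated control cultures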; settings: S. cerevisiae rad52 mutant growth inhibition, active compounds read high
In short: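 Read-out: growth inhibition versus vehicle-treated controls. Cells were a DNA repair-deficient yeast strain treated with compounds.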

[2] = NCI Yeast Anticancer Drug Screen. Data for the wt1 strain (AID 149);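 also: 0% = growth of vehicle-treated wt1 cultures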; settings: S. cerevisiae wt1 strain (SPY 50644) growth inhibition, active compounds read high
In short: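 Each compound is tested on wt1 yeast and the loss of growth versus vehicle gives the inhibition value.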

[3] = NCI Yeast Anticancer Drug Screen. Data for the rad50EPP+ strain (AID 151);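 also: 0% = growth of vehicle-treated control cultures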; settings: S. cerevisiae rad50 mutant strain, active compounds read high
In short: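 Growth inhibition read against vehicle controls in rad50EPP+ yeast, a strain altered in DNA damage repair, after compound exposure.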

[4] = NCI Yeast Anticancer Drug Screen. Data for the mgt1 strain (AID 153); settings: S. cerevisiae mgt1 mutant growth inhibition, active compounds read high
In short: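 mgt1 yeast grown with test compound; read-out is growth inhibition versus vehicle-treated cultures.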

[5] = NCI Yeast Anticancer Drug Screen. Data for the rad50 strain (AID 155);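 also: 0% = growth of vehicle-only cultures of the same strain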; settings: S. cerevisiae rad50 strain growth inhibition, active compounds read high
In short: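 Vehicle-treated cultures provide the reference for the growth inhibition reported for compound-exposed, repair-deficient yeast.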

[6] = NCI Yeast Anticancer Drug Screen. Data for the mec2-1 strain (AID 157); settings: S. cerevisiae mec2-1 strain, active compounds read high
In short: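 Yeast mec2-1 mutant treated with compound. Readout: growth inhibition vs vehicle controls.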

[7] = NCI Yeast Anticancer Drug Screen. Data for the rad14 strain (AID 159);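 also: 0% = growth of vehicle-treated control cultures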; settings: S. cerevisiae rad14 strain growth inhibition, active compounds read high
In short: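 Inhibition of growth is reported for a repair-deficient yeast mutant following compound treatment, calculated relative to cultures that received vehicle.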

[8] = NCI Yeast Anticancer Drug Screen. Data for the sgs1 mgt1 strain (AID 161);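 also: 0% = growth of cultures given vehicle only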; settings: S. cerevisiae sgs1 mgt1 strain, active compounds read high
In short: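 Mutant yeast exposed to compound; growth scored against vehicle-only wells.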

[9] = NCI Yeast Anticancer Drug Screen. Data for the CLN2oe strain (AID 163);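 also: 0% = growth of vehicle-only control cultures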; settings: S. cerevisiae CLN2oe strain, active compounds read high
In short: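 Read-out: yeast growth inhibition, expressed relative to vehicle-only controls. The strain bears an engineered cell-cycle alteration.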

[10] = NCI Yeast Anticancer Drug Screen. Data for the cln2 rad14 strain (AID 165);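 also: 0% = growth equal to vehicle treated cultures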; settings: S. cerevisiae cln2 rad14 strain, active compounds read high
In short: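 cln2 rad14 yeast strain; compound exposure; growth inhibition read vs vehicle controls.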

[11] = NCI Yeast Anticancer Drug Screen. Data for the bub3 strain (AID 167); settings: S. cerevisiae bub3 mutant strain, active compounds read high
In short: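 Mutant yeast screening strain plus compound; vehicle-treated cultures serve as the 0% inhibition reference.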

[12] = NCI Yeast Anticancer Drug Screen. Data for the wt2 strain (AID 169); settings: S. cerevisiae wt2 strain growth inhibition, active compounds read high
In short: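 Read-out: growth inhibition versus vehicle-treated control cultures after compound exposure of the yeast strain.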

[13] = NCI Yeast Anticancer Drug Screen. Data for the mlh1 strain (AID 171);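 also: 0% = growth of vehicle-treated control cultures of the same strain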; settings: S. cerevisiae mlh1 strain growth inhibition, active compounds read high
In short: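 Read-out: growth inhibition versus vehicle controls. Strain: engineered yeast with a defined DNA repair or cell cycle defect, compound-treated.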

[14] = NCI Yeast Anticancer Drug Screen. Data for the sgs1 strain (AID 173);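 also: 0% = growth of vehicle-only control cultures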; settings: S. cerevisiae sgs1 mutant, active compounds read high
In short: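 Read-out: yeast growth inhibition relative to vehicle controls, following compound exposure of a strain with a defined DNA repair/cell cycle alteration.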

[15] = NCI Yeast Anticancer Drug Screen. Data for the mlh1 rad18 strain (AID 175); settings: S. cerevisiae mlh1 rad18 strain growth inhibition, active compounds read high
In short: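 Yeast w/ defined DNA-repair lesions; compound exposure; growth vs vehicle controls → % inhibition.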

[16] = at 5.0 µM (retest, dose inferred, filed as 0.5)
[17] = at 50.0 µM (retest, dose inferred, filed as 5.0)

Measured: growth inhibition

COc1ccc(C(C#N)=C2C=CC(=NO)C=C2)cc1
inactive: [1]; at 1.2 µM 11% | [1]; at 3.7 µM 34% | [2]; at 1.2 µM -1% | [2]; at 3.7 µM -2% | [2]; at 11.0 µM 14% | [3]; at 1.2 µM 42% | [4]; at 1.2 µM 0% | [4]; at 3.7 µM 18% | [5]; at 1.2 µM 18% | [5]; at 3.7 µM 38% | [5]; [16] 23% | [5]; [17] 62% | [5]; at 50.0 µM 65.4% | [6]; at 1.2 µM 1% | [6]; at 3.7 µM 16% | [6]; [16] -2% | [6]; [17] 25% | [7]; at 1.2 µM 13% | [7]; at 3.7 µM 19% | [8]; [16] 51% | [9]; at 1.2 µM 7% | [9]; at 3.7 µM 11% | [9]; at 11.0 µM 58% | [9]; at 33.0 µM 55% | [9]; at 100.0 µM 68% | [10]; [16] 17% | [10]; [17] 41% | [10]; at 50.0 µM 60.3% | [11]; at 1.2 µM -1% | [11]; at 3.7 µM 7% | [11]; [16] 24% | [11]; at 11.0 µM 22% | [11]; at 33.0 µM 42% | [12]; at 1.2 µM -9% | [12]; at 3.7 µM 42% | [13]; at 1.2 µM 8% | [13]; at 3.7 µM 29% | [13]; at 11.0 µM 66% | [14]; at 1.2 µM 5% | [14]; at 3.7 µM 32% | [15]; [16] 48%
active: [1]; at 11.0 µM 89% | [1]; at 33.0 µM 96% | [1]; at 100.0 µM 96% | [2]; at 33.0 µM 96% | [2]; at 100.0 µM 97% | [3]; at 3.7 µM 70% | [3]; at 11.0 µM 90% | [3]; at 33.0 µM 93% | [3]; at 100.0 µM 93% | [4]; at 11.0 µM 88% | [4]; at 33.0 µM 97% | [4]; at 100.0 µM 91% | [5]; at 11.0 µM 81% | [5]; at 33.0 µM 96% | [5]; at 100.0 µM 95% | [6]; at 11.0 µM 96% | [6]; at 33.0 µM 97% | [6]; at 50.0 µM 88.2% | [6]; at 100.0 µM 98% | [7]; at 11.0 µM 83% | [7]; at 33.0 µM 96% | [7]; at 100.0 µM 82% | [8]; [17] 79% | [8]; at 50.0 µM 87.7% | [11]; [17] 82% | [11]; at 50.0 µM 85.8% | [11]; at 100.0 µM 72% | [12]; at 11.0 µM 84% | [12]; at 33.0 µM 99% | [12]; at 100.0 µM 99% | [13]; at 33.0 µM 97% | [13]; at 100.0 µM 95% | [14]; at 11.0 µM 87% | [14]; at 33.0 µM 99% | [14]; at 100.0 µM 98% | [15]; [17] 85% | [15]; at 50.0 µM 91.5%

CCC(=O)Oc1ccc(/C=N/NC(N)=S)nc1
active: [6]; [17] 95% | [6]; at 50.0 µM 87.4% | [6]; at 100.0 µM 91%
inactive: [1]; at 1.2 µM -6% | [1]; at 3.7 µM -11% | [1]; at 11.0 µM 4% | [1]; at 33.0 µM 13% | [1]; at 100.0 µM 18% | [2]; at 1.2 µM 0% | [2]; at 3.7 µM 7% | [2]; at 11.0 µM 7% | [2]; at 33.0 µM 13% | [2]; at 100.0 µM 19% | [3]; at 1.2 µM 0% | [3]; at 3.7 µM -5% | [3]; at 11.0 µM -9% | [3]; at 33.0 µM -11% | [3]; at 100.0 µM -12% | [4]; at 1.2 µM -1% | [4]; at 3.7 µM -3% | [4]; at 11.0 µM -2% | [4]; at 33.0 µM -5% | [4]; at 100.0 µM -4% | [5]; at 1.2 µM -7% | [5]; at 3.7 µM -11% | [5]; [16] -6% | [5]; at 11.0 µM -12% | [5]; at 33.0 µM 3% | [5]; [17] 6% | [5]; at 50.0 µM 22.4% | [5]; at 100.0 µM 21% | [6]; at 1.2 µM -2% | [6]; at 3.7 µM 0% | [6]; [16] 0% | [6]; at 11.0 µM 0% | [6]; at 33.0 µM 37% | [7]; at 1.2 µM 1% | [7]; at 3.7 µM 1% | [7]; at 11.0 µM 3% | [7]; at 33.0 µM 10% | [7]; at 100.0 µM 12% | [8]; [16] 0% | [8]; [17] 32% | [8]; at 50.0 µM 39% | [9]; at 1.2 µM -5% | [9]; at 3.7 µM -8% | [9]; at 11.0 µM -11% | [9]; at 33.0 µM -11% | [9]; at 100.0 µM -9% | [10]; [16] -5% | [10]; [17] -14% | [10]; at 50.0 µM 4% | [11]; at 1.2 µM -7% | [11]; at 3.7 µM -4% | [11]; [16] -8% | [11]; at 11.0 µM -15% | [11]; at 33.0 µM -18% | [11]; [17] -13% | [11]; at 50.0 µM 17.1% | [11]; at 100.0 µM -15% | [12]; at 1.2 µM 2% | [12]; at 3.7 µM 7% | [12]; at 11.0 µM 16% | [12]; at 33.0 µM 35% | [12]; at 100.0 µM 34% | [14]; at 1.2 µM -16% | [14]; at 3.7 µM -11% | [14]; at 11.0 µM -2% | [14]; at 33.0 µM 9% | [14]; at 100.0 µM 11% | [15]; [16] -2% | [15]; [17] 19% | [15]; at 50.0 µM 26.1%

Source: PubChem BioAssay (NCI)
